Experiment in all cases: HT-SELEX; 20 mM HEPES pH 7, 140 mM KCl, 5 mM NaCl, 1 mM K2HPO4, 2 mM MgSO4, 100 uM EGTA, ZnSO4, 0.1% Tween20; room temperature, 1 h; high values mean tight binding
Settings in all cases: protein: ivt; tags: eGFP (N-terminal); dsDNA, one strand shown

The target in one assay is ZNF721 full-length (Homo sapiens, UniProt Q8TF20-2 1-923). The method in brief: (§1)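 Full-length or DNA-binding-domain forms of a tagged transcription factor were produced in HEK293 lysate or cell-free extract and immobilised on beads. Incubation with a randomized 40-base DNA library ran for 1 h at room temperature in HEPES/KCl low-stringency buffer with Tween20, after which bound DNA was washed, heat-eluted, PCR-amplified over successive cycles and Illumina-sequenced. Binding strength is given as the relative k-mer count in selected reads, higher for tighter binding.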

For a further assay, the target named is ZNF721 DBD1 (Homo sapiens, UniProt Q8TF20-2 29-461). The method in brief:
as §1

The target of the next assay is ZNF721 DBD2 (Homo sapiens, UniProt Q8TF20-2 395-923). Summed up:
as §1

Chain of ZNF721 DBD1 (Q8TF20 17-449): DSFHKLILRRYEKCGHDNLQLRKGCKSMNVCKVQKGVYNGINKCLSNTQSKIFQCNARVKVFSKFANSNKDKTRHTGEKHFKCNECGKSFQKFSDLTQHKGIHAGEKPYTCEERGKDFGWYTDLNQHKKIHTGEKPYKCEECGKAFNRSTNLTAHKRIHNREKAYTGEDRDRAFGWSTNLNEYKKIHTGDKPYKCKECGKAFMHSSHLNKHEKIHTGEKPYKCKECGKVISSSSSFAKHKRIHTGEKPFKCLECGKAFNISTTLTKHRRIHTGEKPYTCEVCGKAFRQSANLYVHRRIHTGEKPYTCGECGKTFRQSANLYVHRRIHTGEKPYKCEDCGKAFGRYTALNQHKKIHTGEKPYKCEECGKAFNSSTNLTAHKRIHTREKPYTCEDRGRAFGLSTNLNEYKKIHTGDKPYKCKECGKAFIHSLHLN
Chain of ZNF721 DBD2 (Q8TF20 383-911): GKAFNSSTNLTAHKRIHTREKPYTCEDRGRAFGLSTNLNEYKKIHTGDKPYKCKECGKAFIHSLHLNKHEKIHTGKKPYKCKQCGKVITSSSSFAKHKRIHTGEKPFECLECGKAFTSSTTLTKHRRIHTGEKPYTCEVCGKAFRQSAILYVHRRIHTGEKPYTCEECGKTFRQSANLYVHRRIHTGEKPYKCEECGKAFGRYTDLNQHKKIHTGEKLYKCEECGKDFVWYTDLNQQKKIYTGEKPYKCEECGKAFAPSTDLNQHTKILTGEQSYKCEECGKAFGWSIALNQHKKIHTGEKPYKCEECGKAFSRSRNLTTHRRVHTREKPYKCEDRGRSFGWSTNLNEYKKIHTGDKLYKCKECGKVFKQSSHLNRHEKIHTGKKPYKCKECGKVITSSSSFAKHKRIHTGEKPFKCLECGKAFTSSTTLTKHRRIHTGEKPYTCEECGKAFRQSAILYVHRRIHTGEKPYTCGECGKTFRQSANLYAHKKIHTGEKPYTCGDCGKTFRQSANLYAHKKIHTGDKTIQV
Chain of ZNF721 full-length (Q8TF20 other isoform, or with tags, fused parts or gaps): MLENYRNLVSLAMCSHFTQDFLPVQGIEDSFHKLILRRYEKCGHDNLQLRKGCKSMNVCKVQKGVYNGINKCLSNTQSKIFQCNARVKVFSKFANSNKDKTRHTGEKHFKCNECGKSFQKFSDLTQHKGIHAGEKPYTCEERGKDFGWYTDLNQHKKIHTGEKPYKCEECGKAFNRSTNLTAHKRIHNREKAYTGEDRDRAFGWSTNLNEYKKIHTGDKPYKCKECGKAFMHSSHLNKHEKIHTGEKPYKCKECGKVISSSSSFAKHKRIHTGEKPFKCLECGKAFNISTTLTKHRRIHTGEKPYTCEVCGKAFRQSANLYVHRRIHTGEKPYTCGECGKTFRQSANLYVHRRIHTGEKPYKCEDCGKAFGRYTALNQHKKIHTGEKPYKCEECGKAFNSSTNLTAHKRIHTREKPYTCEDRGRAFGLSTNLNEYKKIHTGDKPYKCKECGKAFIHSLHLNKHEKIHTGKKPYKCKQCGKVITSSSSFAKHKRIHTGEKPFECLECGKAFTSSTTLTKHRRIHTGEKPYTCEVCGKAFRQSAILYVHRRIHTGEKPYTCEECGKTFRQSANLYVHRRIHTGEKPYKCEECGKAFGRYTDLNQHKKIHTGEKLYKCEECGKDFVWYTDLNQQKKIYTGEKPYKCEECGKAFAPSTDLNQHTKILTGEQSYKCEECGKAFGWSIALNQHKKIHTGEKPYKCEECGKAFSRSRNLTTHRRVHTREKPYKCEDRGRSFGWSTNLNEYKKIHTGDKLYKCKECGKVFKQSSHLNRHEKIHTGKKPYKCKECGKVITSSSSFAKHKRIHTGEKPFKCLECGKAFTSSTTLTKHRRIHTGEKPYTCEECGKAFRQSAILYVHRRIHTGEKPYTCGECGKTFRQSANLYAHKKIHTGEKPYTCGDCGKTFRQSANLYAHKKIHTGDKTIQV

For the sequence CCCTCCCTCC, the values for the binding signal with ZNF721 full-length, with ZNF721 DBD1 and with ZNF721 DBD2 were 0.178 relative 10-mer count, 0.0107 relative 10-mer count and 0.0211 relative 10-mer count, respectively.
The corresponding values for CCCTCCCCCC are 0.342 relative 10-mer count, 0.0158 relative 10-mer count and 0.00515 relative 10-mer count.
In the same order, the values of CCCACCCCCC are 0.427 relative 10-mer count, 0.0183 relative 10-mer count and 0.00384 relative 10-mer count.
The corresponding values for CCACGCCACC are 0.105 relative 10-mer count, 0.00353 relative 10-mer count and 0.00443 relative 10-mer count.
CCTCCACCCC: the results for the binding signal with ZNF721 full-length, with ZNF721 DBD1 and in the assay with ZNF721 DBD2 were 0.263 relative 10-mer count, 0.0117 relative 10-mer count and 0.00455 relative 10-mer count, respectively.
In the case of CCCACCCTCC, the binding signal is 0.252 relative 10-mer count with ZNF721 full-length, 0.0121 relative 10-mer count with ZNF721 DBD1 and 0.0115 relative 10-mer count in the assay with ZNF721 DBD2.
The corresponding values for CCTCCACCAC are 0.116 relative 10-mer count, 0.00564 relative 10-mer count and 0.00923 relative 10-mer count.
In the same order, the values of GCATACCCAA are 0.217 relative 10-mer count, 0.00968 relative 10-mer count and 0.192 relative 10-mer count.
In the same order, the values of CCCACACCCC are 0.278 relative 10-mer count, 0.00977 relative 10-mer count and 0.00407 relative 10-mer count.
In the case of CACCACCCTC, the binding signal with ZNF721 full-length was 0.111 relative 10-mer count; with ZNF721 DBD1, 0.00537 relative 10-mer count; in the assay with ZNF721 DBD2, 0.00419 relative 10-mer count.
In the same order, the values of CCCCGCCCCG are 0.144 relative 10-mer count, 0.00486 relative 10-mer count and 0.00348 relative 10-mer count.
The corresponding values for CACCGCCACC are 0.117 relative 10-mer count, 0.00339 relative 10-mer count and 0.00384 relative 10-mer count.
Consider CACCCGCCCC, for which the values for the binding signal with ZNF721 full-length, with ZNF721 DBD1 and with ZNF721 DBD2 were 0.188 relative 10-mer count, 0.0066 relative 10-mer count and 0.00108 relative 10-mer count, respectively.
Regarding ACCCACCCCG, the binding signal in the assay with ZNF721 full-length is 0.133 relative 10-mer count; with ZNF721 DBD1, 0.00491 relative 10-mer count; in the assay with ZNF721 DBD2, 0.00264 relative 10-mer count.
On to CCACCCACCC, for which the binding signal was determined as 0.415 relative 10-mer count with ZNF721 full-length, 0.0173 relative 10-mer count with ZNF721 DBD1 and 0.00587 relative 10-mer count with ZNF721 DBD2.
On to CACCCGCCCA, for which the figures for the binding signal with ZNF721 full-length, with ZNF721 DBD1 and with ZNF721 DBD2 were 0.103 relative 10-mer count, 0.00358 relative 10-mer count and 0.0024 relative 10-mer count, respectively.
In the case of GGGGTGGGAC, the binding signal in the assay with ZNF721 full-length turned out to be 0.111 relative 10-mer count; in the assay with ZNF721 DBD1, 0.00449 relative 10-mer count; with ZNF721 DBD2, 0.00108 relative 10-mer count.
In the same order, the values of CCCCAACACC are 0.114 relative 10-mer count, 0.00417 relative 10-mer count and 0.00324 relative 10-mer count.
With ACCCCGACCC, the binding signal with ZNF721 full-length is 0.102 relative 10-mer count; in the assay with ZNF721 DBD1, 0.00284 relative 10-mer count; in the assay with ZNF721 DBD2, 0.0012 relative 10-mer count.
In the same order, the values of CGCCCCCACC are 0.19 relative 10-mer count, 0.00945 relative 10-mer count and 0.00515 relative 10-mer count.
Consider CCAAAAAAAG, for which the binding signal with ZNF721 full-length came to 0.124 relative 10-mer count; with ZNF721 DBD1 it was 0.00812 relative 10-mer count; in the assay with ZNF721 DBD2, 0.0564 relative 10-mer count.
In the same order, the values of CCCTCACCAC are 0.104 relative 10-mer count, 0.00482 relative 10-mer count and 0.00587 relative 10-mer count.
The corresponding values for AGCAGCATAC are 0.146 relative 10-mer count, 0.00179 relative 10-mer count and 0.164 relative 10-mer count.
For AACAAGCAGT, the results for the binding signal with ZNF721 full-length, in the assay with ZNF721 DBD1 and with ZNF721 DBD2 were 0.128 relative 10-mer count, 0.017 relative 10-mer count and 0.0905 relative 10-mer count, respectively.
Take ACGCCCCACC: the results for the binding signal with ZNF721 full-length, with ZNF721 DBD1 and in the assay with ZNF721 DBD2 were 0.11 relative 10-mer count, 0.00271 relative 10-mer count and 0.00431 relative 10-mer count, respectively.
On to CAAAAAAACA, for which the binding signal in the assay with ZNF721 full-length came out at 0.365 relative 10-mer count; with ZNF721 DBD1, 0.00349 relative 10-mer count; with ZNF721 DBD2, 0.263 relative 10-mer count.
Turning to CCCCAACCAC, the binding signal was 0.156 relative 10-mer count in the assay with ZNF721 full-length, 0.00665 relative 10-mer count with ZNF721 DBD1 and 0.00515 relative 10-mer count in the assay with ZNF721 DBD2.
Turning to CAACCCACCC, the binding signal in the assay with ZNF721 full-length came to 0.171 relative 10-mer count; in the assay with ZNF721 DBD1, 0.00532 relative 10-mer count; in the assay with ZNF721 DBD2, 0.00623 relative 10-mer count.
For AACAAAAAAA, the binding signal is 0.116 relative 10-mer count with ZNF721 full-length, 0.0078 relative 10-mer count in the assay with ZNF721 DBD1 and 0.069 relative 10-mer count in the assay with ZNF721 DBD2.
The corresponding values for CACCCCGCCC are 0.205 relative 10-mer count, 0.00656 relative 10-mer count and 0.003 relative 10-mer count.
In the same order, the values of CCCCTCGCCC are 0.161 relative 10-mer count, 0.00665 relative 10-mer count and 0.00372 relative 10-mer count.
In the same order, the values of AGGGTATCCA are 0.133 relative 10-mer count, 0.00858 relative 10-mer count and 0.224 relative 10-mer count.
With AAAAGCAGCA, the values for the binding signal with ZNF721 full-length, with ZNF721 DBD1 and with ZNF721 DBD2 were 0.304 relative 10-mer count, 0.00578 relative 10-mer count and 0.296 relative 10-mer count, respectively.
The corresponding values for CAACAAAGCA are 0.126 relative 10-mer count, 0.00101 relative 10-mer count and 0.145 relative 10-mer count.
In the same order, the values of GCCCGCCCCC are 0.106 relative 10-mer count, 0.00413 relative 10-mer count and 0.00132 relative 10-mer count.
In the same order, the values of GCACCCCCAC are 0.107 relative 10-mer count, 0.00523 relative 10-mer count and 0.0174 relative 10-mer count.
Turning to ACCCACCCGC, the binding signal with ZNF721 full-length stood at 0.102 relative 10-mer count; with ZNF721 DBD1 it was 0.00316 relative 10-mer count; with ZNF721 DBD2 it was 0.00276 relative 10-mer count.
The corresponding values for CACCCTACCC are 0.107 relative 10-mer count, 0.00408 relative 10-mer count and 0.00491 relative 10-mer count.
For the sequence AAGTGTATCC, the binding signal with ZNF721 full-length was determined as 0.292 relative 10-mer count; with ZNF721 DBD1 it was 0.241 relative 10-mer count; with ZNF721 DBD2, 0.00503 relative 10-mer count.
In the same order, the values of CCCCTTCCCC are 0.162 relative 10-mer count, 0.00702 relative 10-mer count and 0.00192 relative 10-mer count.
The corresponding values for ACAAAAAAGC are 0.187 relative 10-mer count, 0.0198 relative 10-mer count and 0.0647 relative 10-mer count.
In the same order, the values of CTAAAAAAAA are 0.107 relative 10-mer count, 0.0111 relative 10-mer count and 0.0533 relative 10-mer count.
In the case of AGCGTATCCA, the binding signal worked out at 0.221 relative 10-mer count with ZNF721 full-length, 0.0368 relative 10-mer count with ZNF721 DBD1 and 0.31 relative 10-mer count with ZNF721 DBD2.
In the same order, the values of ACACCCACCC are 0.171 relative 10-mer count, 0.0105 relative 10-mer count and 0.00336 relative 10-mer count.
In the same order, the values of CCCCTCCCAC are 0.218 relative 10-mer count, 0.0104 relative 10-mer count and 0.00695 relative 10-mer count.
The corresponding values for AAAAAGCAGA are 0.107 relative 10-mer count, 0.00183 relative 10-mer count and 0.0852 relative 10-mer count.
As to CACCGCCCAC, the binding signal in the assay with ZNF721 full-length amounted to 0.123 relative 10-mer count; with ZNF721 DBD1, 0.00482 relative 10-mer count; with ZNF721 DBD2, 0.00372 relative 10-mer count.
The corresponding values for GGGGCGGGGA are 0.131 relative 10-mer count, 0.00633 relative 10-mer count and 0.00264 relative 10-mer count.
The corresponding values for AAAAGCAGCC are 0.136 relative 10-mer count, 0.00261 relative 10-mer count and 0.112 relative 10-mer count.
For the sequence CAGCATCCCC, the binding signal in the assay with ZNF721 full-length turned out to be 0.143 relative 10-mer count; with ZNF721 DBD1 it was 0.00165 relative 10-mer count; with ZNF721 DBD2 it was 0.154 relative 10-mer count.
In the case of AAAAAAAGGT, the binding signal with ZNF721 full-length was found to be 0.117 relative 10-mer count; with ZNF721 DBD1, 0.00583 relative 10-mer count; with ZNF721 DBD2, 0.0857 relative 10-mer count.
In the same order, the values of AAAAAGAGCA are 0.108 relative 10-mer count, 0.0078 relative 10-mer count and 0.0193 relative 10-mer count.
In the same order, the values of CCCCCCCAAC are 0.155 relative 10-mer count, 0.0044 relative 10-mer count and 0.00791 relative 10-mer count.
In the same order, the values of CGTCCCACCC are 0.127 relative 10-mer count, 0.00495 relative 10-mer count and 0.00204 relative 10-mer count.
Take CGCTTTTTTC: the binding signal with ZNF721 full-length was determined as 0.258 relative 10-mer count; in the assay with ZNF721 DBD1 it was 0.0622 relative 10-mer count; in the assay with ZNF721 DBD2, 0.0303 relative 10-mer count.
In the same order, the values of CATCCCACCC are 0.138 relative 10-mer count, 0.00527 relative 10-mer count and 0.00563 relative 10-mer count.
The corresponding values for ACCTCCCCAC are 0.108 relative 10-mer count, 0.00422 relative 10-mer count and 0.0036 relative 10-mer count.
The corresponding values for ACCCCCACCA are 0.145 relative 10-mer count, 0.00573 relative 10-mer count and 0.00503 relative 10-mer count.
In the case of TCCCACCCCA, the binding signal worked out at 0.147 relative 10-mer count in the assay with ZNF721 full-length, 0.00564 relative 10-mer count in the assay with ZNF721 DBD1 and 0.00372 relative 10-mer count in the assay with ZNF721 DBD2.
The corresponding values for CCACACCCAC are 0.128 relative 10-mer count, 0.00605 relative 10-mer count and 0.00515 relative 10-mer count.

The record behind these values is publication PMC13541613, “GHT-SELEX demonstrates unexpectedly high intrinsic sequence specificity and complex DNA binding of many human transcription factors”.
